# Results: PubChem BioAssay AID618 (Sanford-Burnham Center for Chemical Genomics, 2007)
# In all, about 87,000 compounds went through this assay and about 540 (0.62%) were called active. How the calls were made is not given here. Shown is part of a subset that was picked to be rich in actives. Entries with a potency or affinity are not part of this list.
# Assay: MT1-MMP gene expression reporter suppression – cell-based, luciferase reporter, luminescence (AID 618);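 further: actives suppress MT1-MMP promoter-driven transcription so potencies describe inhibitors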
# Settings: MT1-MMP promoter luciferase reporter cells
row,SMILES,outcome
1,COc1ccc(NS(=O)(=O)c2cc(C(=O)O)ccc2C)cc1,inactive
2,COc1ccc(C2=NOC(C(=O)NCc3cccs3)C2)cc1 (stereo not given),inactive
3,Clc1ccc(-c2nnc(-c3ccccc3)o2)c(Cl)c1,inactive
4,Nc1ccc2nc(-c3ccccn3)[nH]c2c1,inactive
5,CC(C)(/C=N/O)/[N+]([O-])=C/c1ccco1,inactive
6,CCOc1ccc(C2c3c(oc4ccccc4c3=O)C(=O)N2CCCN2CCOCC2)cc1OCC (stereo not given),inactive
7,CCCOc1ccc(-c2nnc(-c3ccco3)o2)cc1,inactive
8,CC1=CC(C)(C)Nc2ccc(OC(=O)CN3C(=O)C4CCCCC4C3=O)cc21 (stereo not given),inactive
9,CCOC(=O)C1=C(C)N(Cc2ccccc2)C(=O)NC1c1ccc(OC)cc1 (stereo not given),inactive
10,Cc1cccc(C)c1Nc1nc2ccccc2o1,inactive
11,Cc1ccc(-c2nc(CS(=O)(=O)CC(=O)NC3CCCCC3C)c(C)o2)cc1 (stereo not given),inactive
12,C=CCc1c(C)nc(SC)nc1Nc1ccc(C(C)=O)cc1,inactive
13,COc1ccc(-n2c(Cc3cc(=O)[nH]c(=O)[nH]3)nnc2SCC(=O)N2CCCC2)cc1,inactive
14,COC(=O)c1ccc(Cn2nc(C(F)(F)F)cc2C)cc1,inactive
15,COc1ccc(C(=O)Nc2ccc(C)cn2)c(OC)c1,active
16,CCOC(=O)CNC(=O)CSc1ncnc2c1cnn2-c1ccc(Cl)cc1,inactive
17,CCC(C)(C)n1nnnc1CN1CCC(c2nc3ccc(C)cc3[nH]2)CC1,inactive
18,CCOC(=O)C(C(=O)OCC)=C1OC(=O)c2ccccc21,inactive
19,Cc1nn(C)c(C)c1S(=O)(=O)N1CCC(C(=O)NCC2COc3ccccc3O2)CC1 (stereo not given),inactive
20,COc1ccc(-c2nc(-c3cccs3)c(-c3cccs3)[nH]2)cc1O,inactive
21,COCCn1cc(C(=O)NCCCN2CCC(C)CC2)c2c3ccccc3n(C)c2c1=O,inactive
22,Brc1ccc(-c2nc(-c3ccccc3)no2)o1,inactive
23,O=C(O)c1ccc(COc2cccc(CO)c2)cc1,inactive
24,CCn1cc(C(=O)N2CCc3ccccc3C2)c(=O)c2cc(S(=O)(=O)N3CCCCC3)ccc21,inactive
25,COc1ccc(S(=O)(=O)Cc2ccc(C(=O)N3CCc4ccccc4C3)o2)cc1,inactive

row,SMILES,outcome
1,O=C(O)C1CCN(S(=O)(=O)c2ccc(Oc3ccccc3)cc2)CC1,inactive
2,CCCc1cc(C(=O)Nc2cc(OC)c(Cl)cc2OC)no1,inactive
3,O=Cc1ccccc1OCCOc1ccccc1C=O,inactive
4,COc1cc(C(=O)N2CCN(C(=O)Cc3ccccc3)CC2)cc(OC)c1OC,inactive
5,OCCN1CCN(CCCN2c3ccccc3Sc3ccc(C(F)(F)F)cc32)CC1,active
6,COc1ccc(C(=O)Nn2cnnc2)c(OC)c1,inactive
7,CCOc1ccccc1OCCCC(=O)Nc1ccc(OC)nc1,inactive
8,CCCSc1nc(C)c(-c2csc(C(C#N)=C3CCCC3)n2)cc1C#N,inactive
9,NCc1ccc(-c2nc3ccccc3o2)cc1,inactive
10,Cc1cc(NC(=O)c2ccc(Cl)cc2)no1,inactive
11,COc1ccc2c(c1)sc1nc(-c3ccccc3)cn12,active
12,COc1cc(C2CC(=O)c3c([nH]c(C(=O)OCCOC(C)C)c3C)C2)cc(OC)c1OC (stereo not given),inactive
13,CCC(OC(=O)c1cc2sccc2n1C)C(=O)NCC1CCCO1 (stereo not given),inactive
14,COc1ccc2nc(-c3ccccc3)[nH]c2c1,active
15,O=C(CSc1nc2ccccc2s1)CSc1nc2ccccc2s1,inactive
16,CCOc1ccc(Br)cc1/C(C)=N\NC1=NCCN1,inactive
17,O=C(Nc1ccc2c(c1)OCO2)N1CCN(S(=O)(=O)c2ccc(Cl)cc2)CC1,inactive
18,CCOC(=O)c1cc(C)sc1NC(=O)CCC(=O)O,inactive
19,c1coc(CN2CN=C(Nc3nc4ccccc4s3)NC2)c1,inactive
20,Cc1ccc2nc(-c3cccnc3)oc2c1,inactive
21,CCOCCn1c(CN2CCN(CC)CC2)nc2c1c(=O)n(C)c(=O)n2C,inactive
22,Cc1cn(Cc2ccccc2)c(=O)[nH]c1=O,inactive
23,c1ccc(-c2cn3c4c(sc3n2)CCCC4)cc1,active
24,CS(=O)(=O)N1CCC(C(=O)N2CCc3ccccc3C2)CC1,inactive
25,Nc1nc(-c2nc3ccccc3[nH]2)cs1,inactive

row,SMILES,outcome
1,Cc1ccc(O)c(N=CC2=C(O)c3ccccc3C2=O)c1,inactive
2,O=C(Nc1ccc(F)cc1)c1ccccc1F,inactive
3,O=C(Nc1ccc(NC(=O)c2ccco2)nc1)c1cccnc1,inactive
4,O=C(Nc1cccc(O)c1)c1ccccc1,inactive
5,COCCCN1C(=O)C(=O)/C(=C(/O)c2ccc(OC(C)C)cc2)C1c1ccncc1 (stereo not given),inactive
6,Cc1sc2nc(CSc3nnc(Cc4cccs4)n3C3CCCCC3)[nH]c(=O)c2c1C,inactive
7,COc1ccccc1CC(=O)N1CCN(c2cccc(C(F)(F)F)c2)CC1,inactive
8,CCC(O)c1cc2c(cc1NC(=O)c1cccs1)OCCO2 (stereo not given),inactive
9,O=C(Cc1cccs1)NCc1cccs1,inactive
10,COc1ccc(OC)c(C2=Nn3c(nnc3-c3cc(OC)c(OC)c(OC)c3)SC2)c1,inactive
11,CCn1c(C)nc2cc(-c3nnc(-c4c(-c5ccccc5)noc4C)o3)ccc21,inactive
12,Nc1nonc1C(=O)NCCNCc1cc(Br)ccc1OCc1ccccc1F,active
13,CC1(CCc2ccccc2)NC(=O)N(Cc2nnc(-c3ccccc3Br)o2)C1=O (stereo not given),inactive
14,COc1ccc(-c2cc3nc4c(c(=O)n3[nH]2)CCC4)cc1,inactive
15,Nc1ccc2c(c1)-c1ccccc1S(=O)(=O)N2,inactive
16,COC(=O)c1ccc(NC(=O)CSc2nncn2C)cc1,inactive
17,Cc1cc(C(=O)CSc2nnc(-c3ccccc3F)o2)c(C)n1Cc1cccs1,inactive
18,O=C(O)C1C2C=CC(C2)C1C(=O)N1CCc2ccccc21 (stereo not given),inactive
19,N#Cc1nc(-c2ccco2)oc1N1CCN(c2cccc(Cl)c2)CC1,inactive
20,Cc1ccc2nc3sc(C(=O)N4CCOCC4)c(N)c3cc2c1,active
21,CCOC(=O)CSC1=C(C#N)C(c2ccc(C)s2)CC(=O)N1 (stereo not given),active
22,CCOc1ccc(OCc2cccc(C(=O)N3CCCC3)c2)cc1,inactive
23,Cc1ccc2nc(-c3ccccn3)oc2c1,inactive
24,O=C(NC1CCCCC1)N(CCN1CCOCC1)Cc1cc2cc3c(cc2[nH]c1=O)OCCO3,inactive
25,CCc1c(-c2ccccc2)nc2nc(C)c(C)nn12,inactive

row,SMILES,outcome
1,CC(C)(C)c1ccc(C2(C)NC(=O)N(CC(=O)Nc3ccc4c(c3)OCO4)C2=O)cc1 (stereo not given),inactive
2,CCCn1nnc(NC(=O)c2cccc(Cl)c2)n1,inactive
3,N#C/C(=C/c1ccc(N2CCOCC2)o1)c1nc2ccccc2[nH]1,inactive
4,Cc1cc(N)n2ncc(-c3ccccc3)c2n1,inactive
5,COCCn1c(C)cc(C(=O)COC(=O)c2ccc(-n3nc(C)cc3C)cc2)c1C,inactive
6,COc1ccc(-c2nnc(-c3ccc(N)cc3)o2)cc1,inactive
7,Nc1ccc2oc(-c3cc(Br)ccc3Cl)nc2c1,inactive
8,Cc1nc2ccc(N)cc2s1,inactive
9,COc1cccc(-c2cn3nc4c(nc3n2)CCCC4)c1,active
10,C=CCn1c(C)cc(C(=O)CSc2nc3ccccc3o2)c1C,inactive
11,Cc1cccc(-n2ncc3c(N4CCN(c5nc(C)cc(C)n5)CC4)ncnc32)c1,inactive
12,Cc1ccc(-c2nc(N/N=C/c3cccnc3)c3ccccc3n2)cc1,inactive
13,CCOC(=O)c1[nH]c(C)c(C(=O)Nc2ccc(C)cc2C)c1C,inactive
14,O=S(=O)(/N=C(\c1ccccc1)N1CCOCC1)c1cccs1,inactive
15,Cc1ccc(CN(c2ccc(C(=O)NCc3ccccn3)cc2)S(C)(=O)=O)cc1,inactive
16,Cc1nnc(NC(=O)C2COc3ccccc3O2)s1 (stereo not given),inactive
17,COCCCN1C(=O)C(=O)/C(=C(/O)c2ccc(OC(C)C)cc2)C1c1cccnc1 (stereo not given),inactive
18,Clc1cc(Cl)c(OCc2nc(-c3ccccn3)no2)cc1Cl,inactive
19,CC1(C)CC(=O)c2cc(C(=O)NC3CCSC3=O)c(=O)n(-c3ccccc3)c2C1 (stereo not given),inactive
20,CCCNc1ncnc2c1cnn2-c1ccc(OC)cc1,inactive
21,CCC1Oc2ccccc2N(CC(=O)Nc2ccc(OC)cc2OC)C1=O (stereo not given),inactive
22,COc1ccc(C2C(C(C)=O)=C(O)C(=O)N2CCO)c(OC)c1 (stereo not given),inactive
23,Cc1ccc2nc(/C(C#N)=C\c3ccc(N4CCOCC4)o3)[nH]c2c1,inactive
24,Nc1ccc(-c2nc3ccccc3[nH]2)cc1,inactive
25,COC(=O)c1ccccc1NC(=O)c1cc(-c2cccs2)on1,inactive

row,SMILES,outcome
1,CCOC(=O)c1nn(-c2ccc3c(c2)OCO3)cc1O,inactive
2,CCOc1ccc(S(=O)(=O)N(C)c2ccc(OCC(=O)N3CCOCC3)cc2)cc1,inactive
3,CNC(=O)CCc1nc(-c2ccc(C(C)(C)C)cc2)no1,inactive
4,O=C(Nc1cnc2ccccc2c1)c1cccnc1,inactive
5,CCC(=O)NCC(c1cccs1)N1CCOCC1 (stereo not given),inactive
6,COc1ccc(CCn2c(-n3nc(C)cc3C)nc3c2c(=O)[nH]c(=O)n3C)cc1,active
7,Cc1ccc2oc(-c3cccc(NC(=O)C4CCCO4)c3)nc2c1 (stereo not given),inactive
8,Cc1ccc(S(=O)(=O)NC(=O)Nc2c(C)n(C)n(-c3ccccc3)c2=O)cc1,inactive
9,Cc1cccc(-n2nnnc2SC(C)C(=O)NCCC2=CCCCC2)c1 (stereo not given),inactive
10,Nc1cccc(-c2nc3ccccc3[nH]2)c1,inactive
11,COc1ccccc1NC(=O)CN1C(=O)NC(C)(C)C1=O,inactive
12,COC(=O)c1ccccc1NC(=O)c1ccc(-c2cccc(Cl)c2)o1,inactive
13,CCCn1c(-c2ccc(OC)cc2)nc2c(=O)n(C)c(=O)[nH]c21,inactive
14,CCOc1ccc(NC(=O)c2cnccn2)cc1,inactive
15,Cc1nc2ccc3nc(NC(=O)C4COc5ccccc5O4)sc3c2s1 (stereo not given),inactive
16,Cc1ccc(C(=O)NCc2cccs2)cc1S(=O)(=O)N1CCCCC1,inactive
17,CC(=O)Nc1ccc(-c2cn3ccsc3n2)cc1,inactive
18,Cc1ccc(S(=O)(=O)N2CC3(C)CN(S(=O)(=O)c4ccc(C)cc4)CC(C)(C2)C3)cc1,inactive
19,Cc1ccc(C)c(NC(=O)CSc2nnc(-c3ccccc3)o2)c1,inactive
20,O=C(O)Cc1ccc(C(=O)c2cccs2)s1,inactive
21,COC(=O)c1ccc(OC(=O)c2ccc(OCc3c(C)noc3C)c(OC)c2)cc1,inactive
22,CCOc1ccc(C2=Nn3c(nnc3-c3ccccc3OC)SC2)cc1,active
23,Nc1ccc(O)c(-c2nc3ccccc3s2)c1,inactive
24,CCc1nn(C(C)C(=O)NCCN2CCN(c3cccc(C)c3C)CC2)c(=O)c2cc3occc3n12 (stereo not given),inactive
25,CC(=O)c1ccc(Oc2cc(C)nc(-n3nc(C)cc3C)n2)cc1,active
